Measured values published in the supplement of paper PMC6555819.

Legend:
Experiment in all cases: PBM binding z-score (relative to random genomic background probes); higher = stronger binding; sequences stand for … in GC…GCGATTGACAGCGTAGAATGAAGG
[1] = test system: FXR:RXRa (NR concentration 270 nM, RXRa partner concentration 90 nM)
Procedure, shortened: (§1)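 Each nuclear receptor dimer, without ligand, was incubated for 1 h on custom Agilent 4×180K protein-binding microarrays. Binding was detected with antibodies against each partner (one per run), and scanned fluorescence was regression-normalized. The binding z-scores are referenced to random human genomic background probes.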

[2] = test system: LXRa:RXRa (NR concentration 270 nM, RXRa partner concentration 90 nM)
Procedure, shortened: as §1

[3] = test system: LXRa homodimer (NR concentration 270 nM)
Procedure, shortened: as §1

[4] = test system: LXRb:RXRa (NR concentration 270 nM, RXRa partner concentration 90 nM)
Procedure, shortened: as §1

[5] = test system: LXRb homodimer (NR concentration 270 nM)
Procedure, shortened: as §1

[6] = test system: PPARa:RXRa (NR concentration 270 nM, RXRa partner concentration 90 nM)
Procedure, shortened: as §1

[7] = test system: PPARg:RXRa (NR concentration 180 nM, RXRa partner concentration 90 nM)
Procedure, shortened: as §1

[8] = test system: PPARg:RXRa 270nM:90nM, anti-RXR (NR concentration 270 nM, RXRa partner concentration 90 nM)
Procedure, shortened: as §1

[9] = test system: PPARg:RXRa 30nM:10nM, anti-RXR (NR concentration 30 nM, RXRa partner concentration 10 nM)
Procedure, shortened: as §1

[10] = test system: PPARg:RXRa 90nM:30nM, anti-RXR (NR concentration 90 nM, RXRa partner concentration 30 nM)
Procedure, shortened: as §1

Sequence | PBM binding z-score [1] | PBM binding z-score [2] | PBM binding z-score [3] | PBM binding z-score [4] | PBM binding z-score [5] | PBM binding z-score [6] | PBM binding z-score [7] | PBM binding z-score [8] | PBM binding z-score [9] | PBM binding z-score [10]
CCTTACGGGTCACGAGGTTTTAGCACGACGAGCG | 6.33 | 4.19 | -0.186 | 3.4 | -0.145 | 5.72 | 6.51 | 6.3 | 2.95 | 4.7
ATCGAAAGGTCTACGAGGTGAGTATACACCGTTT | 0.287 | 0.343 | -0.515 | 0.353 | -0.0521 | 1.03 | 0.797 | 0.573 | 0.114 | 0.523
ATCGCTAGGTAAGACTCAGTTCAGTGAAGAACGC | -0.617 | -0.685 | -0.587 | -0.734 | -0.581 | -0.45 | -0.14 | -0.615 | -0.356 | -0.686
TGAATGAGGTCATAAGATCAGGGAACGTTGCAAA | 7.31 | 5.47 | 0.779 | 4.4 | 1.39 | 5.96 | 6.96 | 6.58 | 4.09 | 6.04
TCATATAGGTAAACAGGTGAACGTCCGTAAGTTA | 1.03 | 1.3 | 0.422 | 1.09 | -0.0806 | 2.56 | 2.7 | 3.48 | 4.2 | 3.9
ACAGACAGGTGATGAAGGTAACTCCGGCTATCAT | 0.229 | 0.181 | -0.0879 | -0.149 | -0.444 | 0.23 | 0.658 | -0.261 | -0.0835 | -0.0688
CCTAGTGGGTCAAGGTCACACACGCTATAGGTAC | 5.66 | 4.37 | 1.16 | 3.95 | 0.411 | 5.54 | 8.69 | 7.42 | 5.3 | 6.95
AGAACGAGGGCACGCGGAGTTGATAGCAGAGTAG | 0.925 | 0.696 | -0.442 | 0.259 | -1.01 | 2.58 | 2.36 | 1.91 | 0.448 | 1.26
CCTAGTTGATCAAGGTCACACACGCTATAGGTAC | 4.38 | 4.15 | 2.75 | 4.06 | 1.42 | 4.36 | 2.96 | 3.19 | 1.28 | 2.24
CGTCCAAGGTCAATGCTAGGTCAGTCAAAGCATT | 6.9 | 5.33 | 3 | 4.39 | 0.815 | 4.98 | 4 | 4.84 | 1.11 | 3.32
ATATCTAGGTTACATCCGGGTCATTCAGGCTATG | 2.52 | 4.41 | 1.93 | 3.04 | 1.64 | 4.41 | 6 | 5.11 | 2.4 | 4.09
ACAGACAGGTGATGAAGGCAACTCAGGCTATCAT | -0.379 | -0.449 | -0.41 | -0.706 | -0.333 | -0.357 | 0.764 | -0.331 | -0.116 | -0.446
TCTTGTAGATCAAGCAGGTTAAGACAGCCTGAGT | 0.233 | 0.271 | -0.132 | 0.33 | -0.3 | 0.76 | 0.0477 | 1.3 | 2.29 | 1.76
